In the library only some 4.1% were active in any assay of this set; here they are far more common.
BH1578 lux ind: inducers of Vibrio cholerae quorum light production without autoinducers. V. cholerae BH1578 lux reporter, luminescence, 6 h. activation, % at 18.7 µM. actives 0.16% (n = 350,000); in the data active = activation mostly above about 9.7%, no sharp cut-off
Mtb UGM inh: inhibitors of M. tuberculosis UDP-galactopyranose mutase; P9WIQ1; actives 0.06% (n = 320,000); inhibition, % at 10 µM; purified UGM, fluorescence polarization probe displacement; in the data active = inhibition above about 10%, passing the limit was not always enough
Target sequence (P9WIQ1 whole entry, looked up): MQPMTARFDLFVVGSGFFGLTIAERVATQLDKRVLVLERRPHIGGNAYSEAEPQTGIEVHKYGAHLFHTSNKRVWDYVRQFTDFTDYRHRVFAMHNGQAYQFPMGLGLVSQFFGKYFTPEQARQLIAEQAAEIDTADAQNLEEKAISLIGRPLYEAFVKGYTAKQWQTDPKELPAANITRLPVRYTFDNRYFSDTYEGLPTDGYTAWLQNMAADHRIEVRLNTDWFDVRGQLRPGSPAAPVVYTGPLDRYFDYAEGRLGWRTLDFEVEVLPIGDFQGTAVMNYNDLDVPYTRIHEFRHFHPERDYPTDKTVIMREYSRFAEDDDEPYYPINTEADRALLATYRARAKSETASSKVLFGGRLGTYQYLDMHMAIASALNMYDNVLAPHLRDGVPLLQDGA
GDH-TPI inh: GDH-TPI coupled enzyme inhibition counter-screen. GDH-TPI coupled enzyme counterscreen, NADH absorbance. inhibition, % at 4.8 µM. actives 1.2% (n = 360,000); in the data active = inhibition above about 30%
Rv3671c inh: inhibits the M. tuberculosis serine protease Rv3671c; P9WHR9; inhibition, % at 5.96 µM; actives 0.048% (n = 320,000); AID 2606; in the data active = inhibition above about 38%;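 also: extracellular domain of Rv3671c used as enzyme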
FBA Mtb inh: inhibits M. tuberculosis FBA enzyme; P9WQA3; purified M. tuberculosis FBA, fluorescence read-out; AID 588726; actives 2.3% (n = 360,000); inhibition, % at 1 µM; in the data active = inhibition above about 27%
RecA splice inh: inhibitors of M. tuberculosis RecA intein splicing. actives 0.75% (n = 290,000). inhibition, % (concentration not given with the values). cell-free RecA intein splicing, fluorescence. P9WHJ3. AID 2221; in the data active = inhibition above about 30%
Large screens that a line does not name were inactive.

COc1ccc(/C=C2\SC(=O)N(CCNC(=O)CCS(=O)(=O)c3ccc(C)cc3)C2=O)cc1	GDH-TPI inh 32.6
O=C(/C=C/c1cccs1)Nc1ccncc1	GDH-TPI inh 36
N#Cc1c(-c2cccnc2)c2c([nH]c1=O)-c1ccccc1OC2	FBA Mtb inh active
CC1CCCCC1NC(=O)NC(=O)COC(=O)c1nccnc1N (centres undefined)	FBA Mtb inh 118 (no result: RecA splice inh)
Cc1c(NC(=S)N/N=C\c2ccccc2O)c(=O)n(-c2ccccc2)n1C	GDH-TPI inh 31
COc1cc(C(=O)NC(C)C2CC3CCC2C3)ccc1OC(F)F (centres undefined)	none (no result: RecA splice inh)
O=C(c1ccc2c(=O)n(Cc3ccccc3Cl)c(=S)[nH]c2c1)N1CCOCC1	none
Cc1ccc(C(=O)c2ccc([N+](=O)[O-])cc2)cc1	none
COc1ccc(-c2cn3cccnc3n2)cc1NS(=O)(=O)c1ccccc1	none
Nc1nc(N2CCN(C(=O)c3ccco3)CC2)nc2ccc(Br)cc12	none
O=C(O)/C=C\C(=O)Nc1ccc(Oc2ccc(Br)cc2)cc1	RecA splice inh 32
COCc1ccc(C(=O)N2CCCC(Nc3ccc(F)c(F)c3)C2)s1 (centres undefined)	none
O=C1NC(=Nc2ccccc2)S/C1=C\c1cccnc1	GDH-TPI inh 33
CC(=O)CSc1nc2cc3c(cc2cc1C#N)OCCO3	GDH-TPI inh 33
Cc1nn(C(=O)c2ccco2)c(C)c1Sc1ccc(Cl)cc1	none
CCOc1ccc(Cc2onc3c2C(=O)CCC3)cc1OCC	FBA Mtb inh active
COc1ccc(-n2ncc3c2CC(C)(C)CC3NC(=O)C2=CC(=O)CC(C)(C)O2)cc1 (centres undefined)	FBA Mtb inh 153
COc1cc(CN2C[C@@H](CO)O[C@@H](n3cnc4c(NC5CC5)ncnc43)C2)cc(OC)c1OC	none (no result: Mtb UGM inh, Rv3671c inh, RecA splice inh)
CSc1c2c([nH]c(=O)c1C#N)-c1ccccc1CC2	FBA Mtb inh 175 (no result: BH1578 lux ind, Mtb UGM inh, GDH-TPI inh, Rv3671c inh, RecA splice inh)
CCn1cc(/C=C(\NC(=O)c2ccccc2F)C(=O)N2CCOCC2)c2ccccc21	GDH-TPI inh 31
Cc1cc(-c2ccc(C(=O)O)s2)cnc1N	FBA Mtb inh active
Cc1ccc(-c2nc(CS(=O)CC(=O)NCCN3CCCCC3C)c(C)o2)cc1 (centres undefined)	none
COCCCn1c(-c2ccc(OC)cc2)nc2nc3ccccc3nc21	none (no result: BH1578 lux ind, Mtb UGM inh, GDH-TPI inh, Rv3671c inh, FBA Mtb inh)
O=C(Nc1ccc(Nc2ccccc2)cc1)c1ccc(Cl)cc1	none (no result: RecA splice inh)
Nc1cc(=O)[nH]c(SCC(=O)Nc2ccc(N3CCCCC3)cc2)n1	none (no result: RecA splice inh)
Cc1c(C)c2c(OCC(=O)Nc3cccnc3)cc3c(c2oc1=O)CCC(C)(C)O3	none
Cn1nc(C(=O)O)c(=O)n(C)c1=O	none (no result: Mtb UGM inh, Rv3671c inh, RecA splice inh)
O=C(NCCCN1CCCC1=O)c1cc(-c2ccc3c(c2)OCO3)nc2ccccc12	GDH-TPI inh 34
O=C(NCc1ccc(OC(F)(F)F)cc1)c1cccc2c1C(=O)c1ccc(N3CCCCC3)cc1S2(=O)=O	Mtb UGM inh 20 (no result: RecA splice inh)
Oc1ccc(C=NN=Cc2ccco2)c(O)c1	GDH-TPI inh 41 (no result: Mtb UGM inh, Rv3671c inh, RecA splice inh)
Cn1c(=O)c2[nH]c(NN=Cc3ccc(F)cc3)nc2n(C)c1=O	none (no result: Mtb UGM inh, Rv3671c inh, RecA splice inh)
CSCCC(NC(=O)c1ccccc1Cl)C(=O)NCC(c1cccs1)N(C)C (centres undefined)	none (no result: Mtb UGM inh, Rv3671c inh, RecA splice inh)
CC(C)c1ccc(/C=N/NC(=O)c2nnn(-c3nonc3N)c2CSC2=NCCS2)cc1	RecA splice inh 34
O=C(NC1CC1)c1ccc2sc([C@@H]3O[C@H](CO)[C@H](O)[C@H](O)[C@H]3O)nc2c1	none (no result: Mtb UGM inh, Rv3671c inh, RecA splice inh)
CCn1cc(/C=C(\NC(=O)c2ccccc2F)C(=O)N2CCCC2)c2ccccc21	GDH-TPI inh 32
CC(C)OC(=O)C1C2C=CC3(CN(Cc4cccs4)C(=O)C13)O2 (centres undefined)	FBA Mtb inh 122.7
COCC(C)NC(=O)c1cc2cc(OC)ccc2[nH]1 (centres undefined)	FBA Mtb inh 46
CCCCn1c(N)c(N(CC(C)C)C(=O)c2ccc([N+](=O)[O-])o2)c(=O)[nH]c1=O	none (no result: RecA splice inh)
O=C(O)c1ccc(/C=C(\c2nc3ccccc3[nH]2)c2nc3ccccc3s2)cc1	GDH-TPI inh 65.0, RecA splice inh 38.9
Cc1cc(=O)oc2c(CN3CCCC3)c(O)ccc12	FBA Mtb inh active
Cc1onc(-c2ccccc2)c1C(=O)OCC(=O)NC(=O)c1ccccc1	none
Cc1nc(CCNC(=O)CC2C(=O)NCCN2Cc2ccc(F)cc2)sc1C (centres undefined)	none
COc1cccc(N2C(=NC(=O)CCc3ccccc3)SC3CS(=O)(=O)CC32)c1 (centres undefined)	none
CC(=O)Nc1ccc2nc(NC(=O)c3ccco3)sc2c1	GDH-TPI inh 32.3
Cc1ccc(/C=C2\SC(=O)N(CCC(=O)N3CCN(C)CC3)C2=O)cc1	GDH-TPI inh 35.3
CC1CCCC(NC(=O)CSC2CCCCC2)C1C (centres undefined)	none
CCCCOCCCn1c(N)c(C(=O)OC(C)COC)c2nc3ccccc3nc21 (centres undefined)	FBA Mtb inh 120.5
Cc1oc2ccc(O)cc2c1C(=O)c1ccc(F)cc1	none
COc1cc(-c2c(C#N)c(N)nc3c2CCCC3)ccc1O	none
Cc1ccc2nc(-c3cccc(N)c3)[nH]c2c1	FBA Mtb inh 137.0
COc1ccc2sc(N(CCN(C)C)C(=O)/C=C/c3cccs3)nc2c1	none
CNS(=O)(=O)c1ccc(CNC[C@H]2O[C@@H](n3cc(C)c(=O)[nH]c3=O)C[C@@H]2O)cc1	none (no result: Mtb UGM inh, Rv3671c inh, RecA splice inh)
C=CCn1c(-c2ccccc2)nc(=S)c2c1CC(C)(C)OC2	GDH-TPI inh 35
Cn1c(C(=O)NN)cc2cc(OCc3ccccc3)ccc21	GDH-TPI inh 31
CCOC(=O)C1=CC[C@@H](c2ccccc2Cl)N(S(=O)(=O)c2ccc(C)cc2)[C@H]1C(=O)OCC	none (no result: RecA splice inh)
O=C(COc1ccccc1Cl)NCCCNC(=O)c1cccnc1	none
Cc1cccc(C(=O)Nc2cccc(NC(=O)c3ccccc3)c2)c1	none
CC(=O)C1C=CC(C)(C(=O)O)C2C=C(C)C(=O)C(C)(O)C12 (centres undefined)	none (no result: Mtb UGM inh, Rv3671c inh, RecA splice inh)
COc1cccc2c1C(=O)c1c(O)c3c(c(O)c1C2=O)C[C@@](O)(C(=O)CO)C[C@@H]3OC1CC(N)C(O)C(C)O1 (some centres undefined)	none (no result: Mtb UGM inh, Rv3671c inh, RecA splice inh)
O=C(Nc1cccc(C(=O)O)c1)/C(=C\c1ccc2c(c1)OCO2)NC(=O)c1ccccc1Br	GDH-TPI inh 36 (no result: Mtb UGM inh, Rv3671c inh, RecA splice inh)
Cc1ccc(S(=O)(=O)NC(=O)C2(C)CCN2C(=O)c2ccccc2CCc2ccccc2)cc1 (centres undefined)	none (no result: Mtb UGM inh, Rv3671c inh, RecA splice inh)

From PubChem
